From PubChem
HP1b binding inh – HP1-beta chromodomain-methylated histone interaction inhibition; AlphaScreen HP1-beta / biotin-H3K9me3 peptide binding; Potency, µM (titrated, usually from 114 µM), inactives show top-dose activity change, negative = inhibition, actives largely listed as inhibitors; P83916; AID 540317; 390,000 tested, 0.56% active; further: nearly all actives have a fitted effect of over 70% in size
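Compound inhibition of the preformed complex between 50 nM HP1-beta and 50 nM biotinylated H3K9me3 peptide was read by AlphaScreen. Buffer was PBS pH 7.4 with 0.01% Tween-20. Incubations ran 30 min at room temperature, with 10 ug/mL donor/acceptor beads.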
Sfp inh – Sfp phosphopantetheinyl transferase inhibition; Q9F4F7; Biochemical Sfp PPTase activity, qHTS; Potency, µM, without a hit: largest response in the series, negative = inhibition, hits mostly inhibitors; 310,000 tested, 3.5% active;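 further: the enzyme is Sfp with the accession as filed and its product quenches rhodamine fluorescence; 0% = enzyme reaction without inhibitor and -100% = no enzyme wells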
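Fluorescence-quenching assay: 15 nM Sfp-PPTase preincubated 15 min at room temperature with compound, then 5 uM rhodamine-CoA and 12.5 uM BHQ-2-labelled YbbR peptide added. Fluorescence (ex 525/em 598 nm) read at start and after 30 min; difference gives rate.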
G9a block – inhibitors of human histone lysine methyltransferase G9a. AID 504332. G9a H3K9 monomethylation, AlphaScreen, 2 h. Potency, µM (titrated, usually from 102 µM), for inactives: top-dose activity, negative = inhibition, usual class: inhibitors. 350,000 tested, 8.8% active; further: on the % scale 0 is the no-effect control and ±100 the full control effect; nearly all actives have a fitted effect of over 75% in size
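Quantitative HTS format: methyltransferase activity on a biotin-tagged H3K9 peptide is measured by AlphaScreen, using a rabbit anti-monomethyl-H3K9 antibody with streptavidin donor and anti-IgG acceptor beads. Final levels are 20 nM enzyme, 500 nM peptide, 20 uM SAM; 2 h RT.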
JMJD2A Tudor – JMJD2A Tudor domain (human) inhibition. O75164. AlphaScreen JMJD2A-Tudor / H3K4me3 peptide binding. Potency, µM (doses to about 114 µM), inactives show at the highest dose activity change, negative = inhibition, actives largely listed as inhibitors. 390,000 tested, 4.4% active. AID 504339; further: on the % scale 0 is the no-effect control and ±100 the full control effect; nearly all actives have a fitted effect of over 50% in size
Target sequence (O75164 whole entry, looked up, the tested form may be a part): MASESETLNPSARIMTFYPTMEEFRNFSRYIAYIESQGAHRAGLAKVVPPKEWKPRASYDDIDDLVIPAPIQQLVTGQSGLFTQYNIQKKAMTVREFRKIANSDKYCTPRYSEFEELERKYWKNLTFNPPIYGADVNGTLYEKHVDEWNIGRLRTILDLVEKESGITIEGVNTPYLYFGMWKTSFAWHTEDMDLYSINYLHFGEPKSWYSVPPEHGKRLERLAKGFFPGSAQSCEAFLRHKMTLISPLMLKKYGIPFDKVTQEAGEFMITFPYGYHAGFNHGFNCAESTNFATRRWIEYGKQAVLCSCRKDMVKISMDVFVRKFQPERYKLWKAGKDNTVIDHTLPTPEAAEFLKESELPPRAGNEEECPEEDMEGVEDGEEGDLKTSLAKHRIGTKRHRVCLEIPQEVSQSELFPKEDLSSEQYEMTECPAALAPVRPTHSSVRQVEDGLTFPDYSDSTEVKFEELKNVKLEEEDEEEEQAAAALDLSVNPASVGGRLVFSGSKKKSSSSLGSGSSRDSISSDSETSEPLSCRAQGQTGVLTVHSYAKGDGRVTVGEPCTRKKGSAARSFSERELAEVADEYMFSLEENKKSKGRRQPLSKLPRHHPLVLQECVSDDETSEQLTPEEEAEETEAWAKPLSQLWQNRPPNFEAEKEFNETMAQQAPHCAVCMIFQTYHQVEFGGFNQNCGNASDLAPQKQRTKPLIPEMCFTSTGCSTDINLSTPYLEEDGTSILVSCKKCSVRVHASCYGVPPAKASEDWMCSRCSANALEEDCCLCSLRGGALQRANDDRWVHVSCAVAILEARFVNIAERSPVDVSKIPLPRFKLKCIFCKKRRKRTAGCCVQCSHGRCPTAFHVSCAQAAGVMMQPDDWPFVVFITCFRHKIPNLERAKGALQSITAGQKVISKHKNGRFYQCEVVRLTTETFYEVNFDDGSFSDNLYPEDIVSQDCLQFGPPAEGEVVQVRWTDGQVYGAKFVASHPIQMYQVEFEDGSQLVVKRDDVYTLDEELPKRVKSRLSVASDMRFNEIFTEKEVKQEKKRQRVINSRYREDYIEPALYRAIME
L3MBTL1 inh – inhibitors of human L3MBTL1; Q9Y468; 230,000 tested, 0.66% active; Potency, µM (series often up to 57.1 µM), for inactives: at the highest dose activity, negative = inhibition, most hits filed as inhibitors; AlphaScreen L3MBTL1–H3K9me1 peptide binding; further: on the % scale 0 is the no-effect control and ±100 the full control effect; nearly all actives have a fitted effect of over 60% in size
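L3MBTL1 50 nM + b-AHA-H3(1-15)K9me1 75 nM, 30 min RT; compound added, 30 min RT; streptavidin donor/Ni-chelate acceptor beads 10 ug/mL each final, 30 min RT dark; AlphaScreen read.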
BAZ2B block – blocks human BAZ2B; 360,000 tested, 4.4% active; AlphaScreen BAZ2B-H3K14Ac peptide displacement; Potency, µM (doses to about 114 µM), without a hit: top-dose activity change, negative = inhibition, most hits filed as inhibitors; Q9UIF8; further: on the % scale 0 is the no-effect control and ±100 the full control effect; nearly all actives have a fitted effect of over 60% in size
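BAZ2B 50 nM plus b-H3(5-23)K14Ac 50 nM, PBS pH 7.4/0.01% Tween-20, 30 min RT; compound added (max 110 uM), 30 min RT; streptavidin donor/Ni-chelate acceptor beads 10 ug/mL final, 20 min dark; AlphaScreen read.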
Active calls of the source: *; ? = inconclusive; . = no result given; ! = not confirmed by another sample; [ ] = another dose, or the depositor's remark. Shown are actives, neighbours in structure and some others; about 12% of the full set was active somewhere. The call rests on the fitted dose curve; in most records, active means well fitted curve in the direction sought with a large enough effect; inconclusive means small, poorly fitted or top-dose-only effect, or another doubt; inactive means no such curve, though single readings can be large; an effect the other way counts as inactive or inconclusive. Potency means the concentration at half of the fitted maximal effect.

SMILES	HP1b binding inh	Sfp inh	G9a block	JMJD2A Tudor	L3MBTL1 inh	BAZ2B block
O=S(=O)(Nc1cc(S(=O)(=O)N2CCOCC2)ccc1O)c1ccc2c(c1)OCCCO2	?	.	1.26µM*	-32.3%	-1.9%	56.2µM*
CSc1ccc(CCNC(=O)CN2C(=O)COc3ccc(S(=O)(=O)N4CCCCCC4)cc32)cc1	15.0%	.	-12.0%[59 µM]	-27.8%	.	-38.5%
O=C(O)c1cc(=O)n(Cc2ccccc2)c(=O)[nH]1	17.1%	?	15.8µM*	28.2µM*	.	?
Cn1cccc1/C=N/NC(=O)c1ccccn1	-7.7%	79.4µM*	3.16µM*	?	.	35.5µM*
O=C(NCCN1C(=O)S/C(=C/c2cccnc2)C1=O)c1cccs1	59.0%	.	22.8%[12.7 µM]	-14.1%	-1.9%	11.6%
CCN(Cc1ccccc1)C(c1cc2ccc(C)cc2[nH]c1=O)c1nnnn1CCOC (configuration not stated)	14.8%	13.7%	35.5µM*	-3.1%	.	-31.0%
COC(=O)C1CCN(CC(=O)Nc2cc(C)c3c(=O)oc4ccccc4c3n2)CC1	14.9%	.	-22.5%[59 µM]	-12.3%	.	-11.3%
Cc1c(Cl)cccc1NC(=S)NC(=O)c1cncc(Br)c1	-22.0%	.	.	-8.7%	.	.
COc1ccc2nc(SCC(=O)Nc3c(C)cccc3C)[nH]c2c1	20.1%	0.8%	4.9%[12.7 µM]	1.3%	-4.3%	5.4%
Cc1cc2ccccc2c(=O)n1CC(=O)NCC(=O)N1CCN(c2ccccc2)CC1	16.7%	50.1µM*	25.9%[59 µM]	-31.0%	11.8%	?
CCC(c1nnnn1Cc1ccco1)N(Cc1ccccc1OC)Cc1cc2cc(C)ccc2[nH]c1=O (configuration not stated)	-2.2%	-24.2%	-6.1%[59 µM]	?	0.1%	2.7%
COc1ccc(-n2c(-c3ccco3)n[nH]c2=S)cc1	?	-18.9%	3.98µM*	4.47µM*	1.4%	-3.5%
COc1cc(OC)c2c(-c3cccc(-c4ccc(N(C)C)cc4)c3)cc(=O)oc2c1	?	-9.5%	8.91µM*	10µM*	?	.
CC(=O)N1N=C(c2ccco2)CC1c1cccs1 (configuration not stated)	21.6%	?	?	-12.9%	-3.7%	14.5%
N#CC(=C1CCCC1)c1nc(-c2ccccc2)cs1	104.3%	-1.4%	?	139.4%	28.1%	73.6%
C#CCOCCOCCOCCNc1nc(N2CCN(C(=O)[C@H](Cc3ccc(O)cc3)n3cc([C@@H](N)CC(C)C)nn3)CC2)nc(N2CCN(C(=O)[C@H](Cc3ccc(O)cc3)n3cc([C@@H](N)CC(C)C)nn3)CC2)n1	.	-16.6%	-102.3%[59 µM]	.	-14.6%	50.1µM*
COc1ccc(Br)cc1/C=C/C(=O)NC(=S)Nc1ccc(Cl)c(C(=O)O)c1	-5.4%	-22.5%	31.6µM*	-29.9%	.	?
O=C(c1cc2nc(-c3ccco3)cc(C(F)(F)F)n2n1)N1CCN(c2ccccc2)CC1	10.6%	-14.6%	44.7µM*	-27.0%	-8.6%	?
CCc1ccc(NC(=O)C(=O)NCC(c2cccnc2)N2CCOCC2)cc1 (configuration not stated)	-5.0%	.	?	-30.6%	.	?
O=C1/C(=C\c2cccs2)SC(=S)N1C1CCS(=O)(=O)C1 (configuration not stated)	-1.0%	-9.0%	?	?	?	?
CC/C(=N\NC(=O)Cc1ccc(Br)cc1)c1cccs1	56.8%	11.1%	56.2µM*	-12.5%	.	-15.4%
CCOc1ccccc1NC(=O)CCc1c(C)nc2c3cccnc3nn2c1C	35.1%	.	9.1%[59 µM]	7.0%	.	2.0%
CCc1ccc2[nH]c(O)c(N=NC3=NC(=O)CS3)c2c1	-10.6%	-1.1%	?	-4.4%[11.4 µM]	?	39.8µM*
COn1c(=S)[nH]c2ccccc2c1=O	11.7%	-9.4%	?	89.1µM*	2.4%	-9.1%
CCN1CCN(c2cc(C)c3cc(NC(=S)NCCCN4CCc5ccccc5C4)ccc3n2)CC1	-11.5%	4.3%	31.6µM*	?	.	?
SMILES	HP1b binding inh	Sfp inh	G9a block	JMJD2A Tudor	L3MBTL1 inh	BAZ2B block
Cc1nc2c(cc1C(=O)N/N=C/c1ccc(O)c(O)c1)c(=O)n(C)c(=O)n2C	-16.8%	-22.3%	?	35.5µM*	5.3%	-24.8%
CCOC(=O)C1CCCN(Cc2ccc3c(c2)OCO3)C1 (configuration not stated)	25.1µM*	-19.3%	8.91µM*	2.51µM*	5.7%	50.1µM*
CC1(C)CC(=O)C(C(c2ccc(F)cc2)C2C(=O)CC(C)(C)CC2=O)C(=O)C1	52.3%	-32.9%	?	-2.2%	2.2%	2.2%
CCN1CCN(c2ccc(S(=O)(=O)N3CCCCC3)cc2NC(=O)c2ccc([N+](=O)[O-])s2)CC1	?	.	10µM*	?	-5.8%	-7.2%
CC1(C)CC(=O)C(C=Nc2cccnc2)=C(O)C1	14.5%	-13.6%	8.9%[2.33 µM]	3.8%	-10.2%	0.7%
CCOC(=O)c1ccc2c(c1)C1C=CCC1C(C(=O)OCC)N2 (configuration not stated)	-7.1%	44.7µM*	11.2µM*	?	?	44.7µM*
Cc1ccc2nc(NC(=O)CN3C(=O)NC4(CCCC4)C3=O)sc2c1	30.1%	.	?	-10.8%	6.8%	5.0%
Cc1cc(NC(=O)CSc2nnnn2-c2ccc(C)c(Cl)c2)no1	22.9%	-2.4%	44.7µM*	-7.0%	.	7.3%
O=C(O)c1[nH]c2ccccc2c1NS(=O)(=O)Cc1ccccc1	6.1%	26.5%	?	?	.	-38.0%
CCOC(=O)c1c(-c2ccc(F)cc2)csc1NC(=O)C1CCCO1 (configuration not stated)	4.2%	22.4µM*	20µM*	22.8%	8.5%	7.5%
COC(=O)CCC[N+](C)(C)C	.	5.4%	-1.5%[12.7 µM]	.	.	.
Cc1ccc(C)c(NC(=O)CSc2ncnc3nc[nH]c23)c1	20.6%	9.5%	?	-23.3%	-2.4%	-1.0%
N#CC1=C2SCC(O)(c3ccccc3)N2C(=O)CC1c1cccs1 (configuration not stated)	-4.9%	17.8µM*	50.1µM*	-28.8%	-21.6%	?
